# The supplement of paper PMC11732987, “Enantioselective OTUD7B fragment discovery through chemoproteomics screening and high-throughput optimisation” (Communications Chemistry, 2025)
# Values without a mark were called inactive.
# Legend:
# Experiment in all cases: log2 ratio of Biotin-Ahx-Ub-VS probe labelling (fragment/DMSO); higher = less target engagement (more negative = stronger competition), active = hit call of the paper (q ≤ 0.05, log2 ratio ≤ -1)
# Conditions in all cases: compound concentration: 200 uM; treatment time: 3 h
# USP19 = target: T1, USP19 (UniProt O94966)
# T1 sequence (whole entry): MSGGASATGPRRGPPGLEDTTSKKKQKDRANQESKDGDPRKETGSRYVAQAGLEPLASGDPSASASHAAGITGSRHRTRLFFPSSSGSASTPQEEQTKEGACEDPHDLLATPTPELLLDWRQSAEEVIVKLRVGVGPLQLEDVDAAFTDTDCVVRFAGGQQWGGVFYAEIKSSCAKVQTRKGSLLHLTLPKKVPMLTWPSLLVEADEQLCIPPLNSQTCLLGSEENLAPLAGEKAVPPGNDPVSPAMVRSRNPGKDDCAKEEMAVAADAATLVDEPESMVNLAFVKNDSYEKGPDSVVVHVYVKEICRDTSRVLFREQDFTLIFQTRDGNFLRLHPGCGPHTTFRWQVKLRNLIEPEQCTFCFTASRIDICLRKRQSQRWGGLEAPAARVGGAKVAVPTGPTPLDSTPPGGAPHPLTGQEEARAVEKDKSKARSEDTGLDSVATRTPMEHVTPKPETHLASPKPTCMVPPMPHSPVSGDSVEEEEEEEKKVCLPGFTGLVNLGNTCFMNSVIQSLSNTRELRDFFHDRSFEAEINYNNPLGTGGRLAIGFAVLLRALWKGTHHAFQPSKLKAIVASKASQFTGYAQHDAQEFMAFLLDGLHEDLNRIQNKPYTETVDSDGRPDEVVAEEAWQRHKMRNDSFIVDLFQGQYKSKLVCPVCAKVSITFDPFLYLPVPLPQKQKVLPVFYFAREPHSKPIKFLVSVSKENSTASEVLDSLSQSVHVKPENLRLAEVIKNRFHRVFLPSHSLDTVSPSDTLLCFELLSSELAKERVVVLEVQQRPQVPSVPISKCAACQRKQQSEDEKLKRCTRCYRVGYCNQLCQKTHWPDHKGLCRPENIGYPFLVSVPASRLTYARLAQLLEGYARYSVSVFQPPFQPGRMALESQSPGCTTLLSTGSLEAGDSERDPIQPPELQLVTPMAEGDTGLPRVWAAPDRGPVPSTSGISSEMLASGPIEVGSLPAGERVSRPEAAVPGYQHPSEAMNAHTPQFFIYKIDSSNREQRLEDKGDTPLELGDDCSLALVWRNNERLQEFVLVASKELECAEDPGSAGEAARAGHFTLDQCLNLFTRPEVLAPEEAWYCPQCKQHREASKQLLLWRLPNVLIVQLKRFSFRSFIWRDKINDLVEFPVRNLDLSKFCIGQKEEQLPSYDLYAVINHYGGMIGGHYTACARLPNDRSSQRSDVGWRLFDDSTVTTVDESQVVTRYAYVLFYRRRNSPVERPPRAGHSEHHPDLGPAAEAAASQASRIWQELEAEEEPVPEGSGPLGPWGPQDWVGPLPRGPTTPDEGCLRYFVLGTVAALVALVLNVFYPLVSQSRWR
# In short: (§1)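 Labelled DUBs from HEK293T lysate were NeutrAvidin-enriched, digested with LysC and trypsin, and run by diaPASEF LC-MS/MS. Before that, each 495 µg sample in Tris/CHAPS/IGEPAL buffer with protease inhibitors was treated in triplicate with fragment at 200 µM or vehicle for 3 h, then with Biotin-Ahx-Ub-VS at 0.5 µM final for 1 h. Values are average log2 ratios of fragment over vehicle by unpaired t-test, based on global-median-normalised Spectronaut label-free quantities from proteins with ≥2 unique peptides.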
# USP24 = USP24 (UniProt Q9UPU5)
# In short: as §1
# USP25 = target: T2, USP25 (UniProt Q9UHP3)
# T2 sequence (whole entry): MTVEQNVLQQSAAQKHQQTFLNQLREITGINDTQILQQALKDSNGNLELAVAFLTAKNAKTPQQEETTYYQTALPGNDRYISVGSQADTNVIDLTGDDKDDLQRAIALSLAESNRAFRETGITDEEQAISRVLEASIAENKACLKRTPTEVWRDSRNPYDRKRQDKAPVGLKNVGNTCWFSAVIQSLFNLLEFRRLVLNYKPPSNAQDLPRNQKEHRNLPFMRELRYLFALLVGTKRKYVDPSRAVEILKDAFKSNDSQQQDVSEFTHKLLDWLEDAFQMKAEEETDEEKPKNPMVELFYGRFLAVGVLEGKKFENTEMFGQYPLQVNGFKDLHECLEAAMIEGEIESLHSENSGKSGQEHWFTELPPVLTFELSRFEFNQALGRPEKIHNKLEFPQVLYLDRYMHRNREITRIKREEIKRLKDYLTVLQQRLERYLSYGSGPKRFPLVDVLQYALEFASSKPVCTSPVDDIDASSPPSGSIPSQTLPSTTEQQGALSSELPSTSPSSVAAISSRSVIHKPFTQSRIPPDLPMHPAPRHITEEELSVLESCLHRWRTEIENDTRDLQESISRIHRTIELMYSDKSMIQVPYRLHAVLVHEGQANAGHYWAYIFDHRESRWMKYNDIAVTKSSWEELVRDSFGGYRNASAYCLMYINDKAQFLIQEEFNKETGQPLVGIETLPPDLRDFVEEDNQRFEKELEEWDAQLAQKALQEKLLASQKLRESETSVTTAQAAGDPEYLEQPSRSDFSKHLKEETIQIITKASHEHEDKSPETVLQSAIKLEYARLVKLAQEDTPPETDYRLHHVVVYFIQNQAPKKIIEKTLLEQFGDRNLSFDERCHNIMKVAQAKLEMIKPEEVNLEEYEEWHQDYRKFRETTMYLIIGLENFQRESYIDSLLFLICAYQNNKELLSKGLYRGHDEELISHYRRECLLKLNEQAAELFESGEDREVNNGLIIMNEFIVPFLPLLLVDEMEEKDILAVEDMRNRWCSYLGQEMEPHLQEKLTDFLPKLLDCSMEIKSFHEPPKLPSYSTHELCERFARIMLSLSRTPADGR
# In short: as §1
# USP28 = target: T3, USP28 (UniProt Q96RU2)
# T3 sequence (whole entry): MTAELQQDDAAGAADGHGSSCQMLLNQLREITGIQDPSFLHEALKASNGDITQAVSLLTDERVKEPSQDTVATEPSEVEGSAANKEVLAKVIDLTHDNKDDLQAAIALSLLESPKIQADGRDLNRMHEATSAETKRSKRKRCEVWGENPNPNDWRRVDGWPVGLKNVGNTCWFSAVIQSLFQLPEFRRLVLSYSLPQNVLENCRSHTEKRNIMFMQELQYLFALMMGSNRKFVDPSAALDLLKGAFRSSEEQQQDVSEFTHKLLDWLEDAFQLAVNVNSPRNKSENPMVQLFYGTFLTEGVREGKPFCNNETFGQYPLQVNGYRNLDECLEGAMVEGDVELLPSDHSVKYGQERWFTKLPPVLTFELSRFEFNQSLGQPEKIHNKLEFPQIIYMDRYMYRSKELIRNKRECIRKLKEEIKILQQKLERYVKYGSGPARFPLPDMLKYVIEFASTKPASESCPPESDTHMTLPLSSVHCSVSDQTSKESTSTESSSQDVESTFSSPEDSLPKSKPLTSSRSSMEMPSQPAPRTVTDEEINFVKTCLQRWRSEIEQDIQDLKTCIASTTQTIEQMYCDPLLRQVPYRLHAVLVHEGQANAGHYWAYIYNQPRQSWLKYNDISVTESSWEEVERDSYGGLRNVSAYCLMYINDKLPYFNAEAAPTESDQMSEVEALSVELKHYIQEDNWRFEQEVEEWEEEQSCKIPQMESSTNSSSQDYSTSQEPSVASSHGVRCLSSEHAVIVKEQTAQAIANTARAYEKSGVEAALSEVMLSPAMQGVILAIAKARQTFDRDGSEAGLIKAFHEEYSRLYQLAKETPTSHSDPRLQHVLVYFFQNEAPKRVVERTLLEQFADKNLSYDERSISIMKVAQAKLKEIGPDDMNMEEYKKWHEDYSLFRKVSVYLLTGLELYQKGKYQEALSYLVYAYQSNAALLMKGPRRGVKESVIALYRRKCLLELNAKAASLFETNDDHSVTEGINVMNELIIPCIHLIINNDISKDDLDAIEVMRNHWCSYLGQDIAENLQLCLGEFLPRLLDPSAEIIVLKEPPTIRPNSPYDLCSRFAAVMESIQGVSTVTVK
# In short: as §1
# USP24, sequence (Q9UPU5 whole entry): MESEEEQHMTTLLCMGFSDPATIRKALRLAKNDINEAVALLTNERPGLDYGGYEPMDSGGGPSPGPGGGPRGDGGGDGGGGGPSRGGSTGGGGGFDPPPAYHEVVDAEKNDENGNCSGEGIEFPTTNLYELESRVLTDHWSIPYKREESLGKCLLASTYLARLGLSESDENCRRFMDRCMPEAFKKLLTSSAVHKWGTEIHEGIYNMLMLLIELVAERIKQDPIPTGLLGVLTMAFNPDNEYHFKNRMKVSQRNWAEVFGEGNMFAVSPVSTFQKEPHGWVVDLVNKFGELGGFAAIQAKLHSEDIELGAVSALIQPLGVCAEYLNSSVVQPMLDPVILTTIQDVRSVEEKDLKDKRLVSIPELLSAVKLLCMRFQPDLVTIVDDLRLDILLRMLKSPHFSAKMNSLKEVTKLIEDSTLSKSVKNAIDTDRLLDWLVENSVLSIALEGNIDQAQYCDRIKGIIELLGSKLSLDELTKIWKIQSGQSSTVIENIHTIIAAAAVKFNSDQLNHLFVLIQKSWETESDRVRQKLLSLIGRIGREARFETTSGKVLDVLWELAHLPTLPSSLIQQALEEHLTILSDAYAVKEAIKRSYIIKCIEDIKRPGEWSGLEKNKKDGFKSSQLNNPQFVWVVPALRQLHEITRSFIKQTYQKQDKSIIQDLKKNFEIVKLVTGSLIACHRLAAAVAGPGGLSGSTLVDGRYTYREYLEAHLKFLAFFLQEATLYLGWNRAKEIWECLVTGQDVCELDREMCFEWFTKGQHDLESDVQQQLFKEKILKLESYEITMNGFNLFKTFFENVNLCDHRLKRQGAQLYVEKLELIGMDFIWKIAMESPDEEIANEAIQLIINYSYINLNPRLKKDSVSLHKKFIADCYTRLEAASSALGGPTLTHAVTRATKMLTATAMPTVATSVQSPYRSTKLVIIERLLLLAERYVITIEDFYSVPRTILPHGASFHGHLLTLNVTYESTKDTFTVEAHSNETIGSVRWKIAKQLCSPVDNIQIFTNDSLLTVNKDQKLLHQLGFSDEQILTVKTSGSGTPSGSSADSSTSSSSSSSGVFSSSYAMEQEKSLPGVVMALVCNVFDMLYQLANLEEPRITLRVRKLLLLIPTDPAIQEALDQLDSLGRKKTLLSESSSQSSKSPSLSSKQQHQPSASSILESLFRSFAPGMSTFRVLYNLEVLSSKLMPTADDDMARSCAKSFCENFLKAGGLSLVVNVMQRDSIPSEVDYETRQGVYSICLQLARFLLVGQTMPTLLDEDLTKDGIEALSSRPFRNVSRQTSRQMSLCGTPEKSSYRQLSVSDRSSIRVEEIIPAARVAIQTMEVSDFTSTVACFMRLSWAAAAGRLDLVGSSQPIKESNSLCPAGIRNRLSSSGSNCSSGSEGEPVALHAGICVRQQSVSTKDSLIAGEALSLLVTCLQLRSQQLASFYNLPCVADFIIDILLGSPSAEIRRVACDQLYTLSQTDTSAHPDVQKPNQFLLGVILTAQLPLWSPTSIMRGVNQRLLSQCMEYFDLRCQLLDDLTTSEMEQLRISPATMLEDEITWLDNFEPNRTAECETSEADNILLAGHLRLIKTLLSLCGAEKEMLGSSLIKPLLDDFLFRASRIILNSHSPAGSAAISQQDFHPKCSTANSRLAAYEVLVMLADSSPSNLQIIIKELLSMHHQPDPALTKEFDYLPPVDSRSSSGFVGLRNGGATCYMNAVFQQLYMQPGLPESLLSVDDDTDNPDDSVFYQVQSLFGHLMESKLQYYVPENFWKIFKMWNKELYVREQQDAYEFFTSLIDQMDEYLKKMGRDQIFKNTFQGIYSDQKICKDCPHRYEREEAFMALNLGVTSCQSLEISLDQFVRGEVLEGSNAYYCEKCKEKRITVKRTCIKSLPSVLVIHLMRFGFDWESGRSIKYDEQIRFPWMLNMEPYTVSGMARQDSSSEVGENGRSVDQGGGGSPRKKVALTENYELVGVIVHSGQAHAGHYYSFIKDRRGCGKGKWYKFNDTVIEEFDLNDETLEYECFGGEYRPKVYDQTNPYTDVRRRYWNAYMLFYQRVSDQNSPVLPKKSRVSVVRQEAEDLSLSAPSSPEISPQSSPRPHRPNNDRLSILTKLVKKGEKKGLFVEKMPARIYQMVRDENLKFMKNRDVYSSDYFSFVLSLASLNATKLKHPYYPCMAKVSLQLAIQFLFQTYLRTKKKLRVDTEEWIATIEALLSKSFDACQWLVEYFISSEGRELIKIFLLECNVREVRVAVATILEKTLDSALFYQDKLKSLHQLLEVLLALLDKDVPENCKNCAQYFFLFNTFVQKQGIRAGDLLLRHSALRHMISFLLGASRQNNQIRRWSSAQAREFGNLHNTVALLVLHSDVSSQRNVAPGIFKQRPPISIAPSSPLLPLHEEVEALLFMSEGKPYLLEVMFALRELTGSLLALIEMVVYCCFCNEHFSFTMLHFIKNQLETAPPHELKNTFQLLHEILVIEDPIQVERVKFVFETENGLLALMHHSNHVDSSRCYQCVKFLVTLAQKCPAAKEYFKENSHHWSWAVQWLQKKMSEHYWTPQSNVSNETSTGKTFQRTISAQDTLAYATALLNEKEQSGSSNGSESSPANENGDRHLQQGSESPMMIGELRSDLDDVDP
compound,measurement,setting,value
O=C(CCl)N1CCc2nc[nH]c2C1c1ccc(Cl)cc1 (centres undefined),log2 ratio of Biotin-Ahx-Ub-VS probe labelling,USP19,-0.509
same,log2 ratio of Biotin-Ahx-Ub-VS probe labelling,USP24,-1.47 (active)
same,log2 ratio of Biotin-Ahx-Ub-VS probe labelling,USP25,-0.591
same,log2 ratio of Biotin-Ahx-Ub-VS probe labelling,USP28,-0.738
